Source: ChEMBL document CHEMBL4888484, “Replenishing the malaria drug discovery pipeline: Screening and hit evaluation of the MMV Hit Generation Library 1 (HGL1) against asexual blood stage Plasmodium falciparum ,using a nano luciferase reporter read-out” (2022)
Out of some 4,800 compounds screened, about 420 (8.8%) showed an effect of 50% or more. The list comes from a sample in which strong results are over-represented; it also holds similar structures and randomly drawn compounds.

Test system: Plasmodium falciparum
Experiment: Confirmatory screen in NF54 nanoGlo assay, in single point, at 2uM, 72h
Assay type: functional, Erythrocyte
Settings: timepoint 72 hour

Row | Structure (SMILES) | % Inhibition
1 | CC(C)c1cccc(Nc2nc3ccncc3n(C(C)C)c2=O)c1 | 95%
2 | Cn1cc(C(=O)N2N=CC[C@]2(O)C(F)(F)F)cn1 | 1%
3 | CCN1C(=O)c2ccccc2N2C(=O)CC[C@@]12C(=O)Nc1cccc(OC)c1 | 92%
4 | CCS(=O)(=O)Nc1cc2c(C(C)=O)c(C)oc2cc1C | 4%
5 | C[C@@H](C(=O)Nc1cccc2ccccc12)c1ccc(-c2ccccc2)c(F)c1 | -11%
6 | O=C1NCCC[C@@H]1NS(=O)(=O)N1CCc2ccccc2C1 | 0%
7 | Cc1nnc2ccc(S(=O)(=O)N(Cc3ccccc3F)c3cc(F)cc(F)c3)cn12 | -5%
8 | Cc1ccc(S(=O)(=O)N2CC[C@H](CC(=O)NCc3ccccc3)C2)cc1C | -16%
9 | COc1ccc2c(c1)/C(=C1/SC(C(C)=O)=C(c3ccccc3)S1)C(=S)C(C)(C)N2C(=O)Nc1ccc(Cl)c(Cl)c1 | -7%
10 | COCc1nsc(N2CCC(c3ccccc3)CC2C)n1 (stereo unspecified) | 1%
11 | O=C1Nc2ccccc2O[C@H]2C[C@@H]1N(CC1CC1)C2 | -10%
12 | CC1CC(NS(=O)(=O)CCCC(F)(F)F)CCN1 (stereo unspecified) | -4%
13 | CCc1ccc([C@H]2NCCc3[nH]cnc32)nc1 | 29%
14 | Cc1cc(NC(=O)c2occc2-c2ccccc2)sn1 | -2%
15 | CN(CCNC(=O)CCc1cn(-c2ccccc2)nc1-c1ccc2c(c1)OCO2)C1CCCCC1 | 52%
16 | COc1ccc2c(c1)[n+](CC(=O)c1ccc(-c3ccc(Br)cc3)cc1)c(CO)n2C | 46%
17 | Cc1ccc(S(=O)(=O)Cc2nc(-c3ccc(C(=O)NCc4ccccc4C)cc3)oc2C)cc1 | -13%
18 | CCOc1ccc(-c2cc(NC(=O)c3cc(-c4cccnc4)nc4ccccc34)on2)cc1OCC | 94%
19 | c1cc(-c2nc3cc4ccccc4cc3[nH]2)nc(-c2nc3cc4ccccc4cc3[nH]2)c1 | 99%
20 | N#CC1CCC(Nc2cnn(-c3ccncc3)c2)CC1 (stereo unspecified) | 5%
21 | COC(=O)c1cccc(C#Cc2cccc(NC(=O)c3cnc(C)cn3)c2)c1 | -19%
22 | Nc1nc(N2CCN(c3ccc(F)c(Cl)c3)CC2)cc([C@H]2C[C@@H](N)C2)n1 | 32%
23 | CC(C)NC(=O)N(C)Cc1ccc(F)cc1 | 0%
24 | COc1cccc(Cn2c(=O)c3sccc3n(CC(=O)Nc3ccc4c(c3)OCO4)c2=O)c1 | 10%
25 | O=S(=O)(c1ccccc1)N1CCC(Nc2ccc(Br)cc2)CC1 | 10%
26 | Cc1ccc(N2C[C@@H](c3nnc(NC(=O)Cc4ccc(Cl)cc4)o3)CC2=O)cc1 | -13%

Row | Structure (SMILES) | % Inhibition
27 | NC(=O)C(=O)Nc1ccccc1C(F)(F)F | -8%
28 | Cc1c(S(=O)(=O)N2CCC[C@H](C(=O)NC3CC3)C2)cnn1C | -4%
29 | CC(C)(C)OC(=O)NC1CCCN(CC2CN(c3ccc(F)cc3)C(=O)O2)C1 (stereo unspecified) | -8%
30 | Cc1ccc2c(c1)[C@@H](O)C[C@@H](C)N2C(=O)c1ccco1 | -7%
31 | O=S(=O)(NC1CCCCC1)c1ccc(Cl)c(S(=O)(=O)NC2CCCCC2)c1 | 0%
32 | CC(C)c1nc(C(=O)Nc2[nH]c(=O)ncc2F)cs1 | 92%
33 | Cc1cc(OC[C@@H](O)CNC(C)(C)CC(C)(C)C)cc(C)c1Cl | 67%
34 | Cc1cccc(NC(=O)NCCn2nnc3cc(S(=O)(=O)N4CCCC4)ccc32)c1C | -1%
35 | O=C(O)Cc1ccc(OCc2nc(-c3ccsc3)no2)cc1 | -2%
36 | C[C@H](C(=O)NCc1cc(F)cc(F)c1)C1CCOCC1 | -5%
37 | Cn1c(-c2ccc(Br)cc2)c[n+](CC(=O)c2ccc(Br)cc2)c1N | -8%
38 | CC(C)(C)c1ccc(C(=O)N[C@H]2C[C@@H]3CC[C@H]2C3)cc1 | 8%
39 | CC(NCCn1cccn1)C(=O)N1c2ccccc2CC1C (stereo unspecified) | -10%
40 | Cn1nc(-c2nc(-c3ccc(F)cc3)no2)c2c1CCN(C(=O)c1cccc(Cl)c1)C2 | -5%
41 | C[C@@H](C1CC1)N(C1CC1)S(=O)(=O)c1ccc(F)cc1F | -2%
42 | Cc1cc(C(=O)Nc2ccc(Br)c(C)n2)no1 | -12%
43 | COc1cccc(C2=NS(=O)(=O)N(C)C(C(=O)N3CCC(C(N)=O)CC3)=C2)c1 | 20%
44 | Clc1ccccc1-c1c[nH]c([C@@H]2CCCN2)n1 | 5%
45 | O=S(=O)(c1ccc(F)c(Cl)c1)N1CC[C@H](Oc2ccncc2Cl)C1 | 75%
46 | NC(=O)c1cccc(NC(=O)CC2=CCCCC2)n1 | -11%
47 | CC(C)Oc1cccnc1C(=O)N(C)c1cnn(C)c1 | -5%
48 | O=C(c1ccccc1F)N(Cc1nccn1Cc1ccccc1F)CC1CC1 | 20%
49 | O=C1CC(c2cccc(NC(=O)CCc3ccccn3)c2)CC(=O)N1 | 3%
50 | COc1ccc(CC(=O)Nc2cc(C)n(-c3cccc(Cl)c3)n2)cc1 | 81%
51 | CC(C)Cn1c(C(F)(F)F)cnc1N | 3%
